Results: PubChem BioAssay AID588382 (National Center for Advancing Translational Sciences (NCATS), 2011)
Hit rate of the full screen: of about 1,300 compounds, about 150 (12%) were called active. Not shown: some 30% with an inconclusive outcome. Shown is part of a subset that was picked to be rich in actives. Values without a mark were called inactive. Calls follow the shape of the dose curve; as a rule, active = well fitted cell-killing curve with a large enough effect; inconclusive = small, poorly fitted or top-dose-only effect, or effect the other way; inactive = flat fitted curve, though single readings scatter.

test: qHTS of small molecules that selectively kill Giardia lamblia: Hit Validation in HepG2 cytotox; settings: cell viability; Potency: HepG2 cytotoxicity; series mostly up to 38.3 µM; activity change, negative = cytotoxicity: at the top concentration;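 also: compound exposure lasted overnight at 37 deg C; nearly all actives have a fitted effect of over 55% in size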;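 as to activity change, negative = cytotoxicity: viability measured as cellular ATP by ATPLite luminescence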
Text: Giardia lamblia is a human pathogen afflicting impoverished nations, and the most common cause of outbreaks of diarrhea in the United States. Giardia has been classified by the CDC as a category B bioterrorism organism. The favored anti giardiasis drugs in the US are metronidazole or tinidazole, compounds that have undesirable side effects. Moreover, increasing resistance to drug regimes and recurrence are a concern. It is thus clear that alternative drug treatments are needed.
In a collaboration between the University of Maryland, College Park and the NIH Chemical Genomics Center, a bioluminescence Giardia viability assay based on the trophozoites' ATP content was developed. This assay is suitable for high throughput screening, and miniaturized the assay for compound screening in 1536-well plates. The goal of the project is to screen the Molecular Libraries Small Molecule Repository (MLSMR) for compounds that selectively kill Giardia trophozoites. This counterscreen looks at the toxicity of the compounds against the human HepG2 cell line.
NIH Chemical Genomics Center [NCGC]
NIH Molecular Libraries Probe Centers Network [MLPCN]
Assay Submitter (PI): Osnat Herzberg, University of Maryland, College Park, MD.
4 uL of HepG2 cells ae dispensed into white 1536-well plates. They are incubated overnight at 37 deg C and then 23 nL of compounds are transferred to the wells with a pintool. Plates are incubated overnight at 37 deg C. 2 uL of ATPLite is added and the plates are incubated for 15 min at room temperature before they are read on the ViewLux for luminiescence.
% is scaled to controls: 0 for no effect and ±100 for the full control effect; potency is read from the fitted curve at half-maximal effect.

SMILES | Potency | activity change, negative = cytotoxicity
COC(COC(N)=O)C1=C(N2CC2)C(=O)C(C)=C(N2CC2)C1=O (stereo not given) | 0.185 µM (active) | 
COC1/C=C/C=C(\C)Cc2cc(O)c(Cl)c(c2)N(C)C(=O)CC(OC(=O)C(C)C)C2(C)OC2C(C)C2CC1(O)NC(=O)O2 (stereo not given) |  | -0.0231%
NC(=O)c1cc(N2CC2)c([N+](=O)[O-])cc1[N+](=O)[O-] |  | 3.35%
Cc1nc2c(=O)n(C)c(=O)nc-2n(C)n1 | 0.656 µM (active) | 
CN(c1ccccc1)c1ccc([N+](=O)[O-])c2nonc12 |  | 11.3%
CN(C)C(=O)Oc1ccc(Br)c2ccccc12 |  | 4.5%
CN1CCN(c2ccc([N+](=O)[O-])c3cccnc23)CC1 |  | 10.1%
C[C@@H]1C[C@@H]([C@H](O)CC2CC(=O)NC(=O)C2)C(=O)[C@@H](C)C1 |  | -0.556%
O=[N+]([O-])c1cc([As](=O)(O)O)ccc1O |  | -5.69%
COC(=O)c1nc(-c2ccc3c(n2)C(=O)C(N)=C(OC)C3=O)c(N)c(-c2ccc(OC)c(OC)c2O)c1C | 1.04 µM (active) | 
Cc1ccc(C(c2nnnn2Cc2ccccc2)N2CC=C(c3ccc(F)cc3)CC2)cc1 (stereo not given) |  | -4.33%
CC1CN(c2ccc([N+](=O)[O-])c3cccnc23)CC(C)N1 (stereo not given) |  | 1.72%
CC1CC(C)CC(C)C(O)C(C#N)=CC=CCC(C2CCCC2C(=O)O)OC(=O)CC(O)C(C)C1 (stereo not given) | 2.33 µM (active) | 
c1ccc2c(c1)[I+]c1ccccc1-2 | 0.0826 µM (active) | 
Cc1nc2ccccc2c(=O)n1-c1cc([N+](=O)[O-])cc([N+](=O)[O-])c1 |  | 13.7%
O=[N+]([O-])c1ccc(-c2ccccc2)c([As](=O)(O)O)c1 |  | 13.1%
CC(C)(O)C1C2OC(=O)C1C1(O)CC3OC34C(=O)OC2C14C (stereo not given) |  | 16.7%
c1ccc2c(c1)[IH]c1ccccc1-2 | 0.0927 µM (active) | 

SMILES | Potency | activity change, negative = cytotoxicity
CCOC(=O)C1CCCN(c2ccc([N+](=O)[O-])c3nonc23)C1 (stereo not given) |  | 21%
O=[N+]([O-])c1ccc(O)c([N+](=O)[O-])c1 |  | 9.5%
[Hg+][c]1ccccc1 | 1.85 µM (active) | 
CC(C)c1ccc(N=Nc2c(O)[nH]c(=O)[nH]c2=O)cc1 |  | -4.42%
Cc1cc([N+](=O)[O-])c2ccccc2[n+]1[O-] | 1.17 µM (active) | 
NN=C(N)N |  | 23.2%
C[N+]12CCC(CC1)C(=C(c1ccccc1)c1ccccc1)C2 |  | 5.87%
CCn1nc(/C=C/c2ccccc2)nc2c(=O)n(C)c(=O)nc1-2 | 6.56 µM (active) | 
C=CC1CN2CCC1CC2[C@@H](OC(=O)c1ccc(OC)cc1)c1ccnc2ccccc12 (stereo not given in full) |  | 8.63%
CC1=C(N2CC2)C(=O)C(CO)=C(N2CC2)C1=O | 0.0656 µM (active) | 
C[C@H]1C[C@@H](C)C(=O)[C@@H]([C@H](O)CC2CC(=O)NC(=O)C2)C1 |  | -7.21%
CCCCn1c(=O)c(C(=O)NCc2ccccc2OC)c(O)c2ccccc21 |  | -9.37%
CCOc1ccc(-n2c(-c3cccs3)nc3ccccc3c2=O)cc1 |  | -8.26%
O=c1c2ccccc2nc(/C=C/c2ccc(O)cc2)n1-c1cccc(O)c1 |  | 11.7%
O=c1c2ccccc2nc(/C=C/c2ccc([N+](=O)[O-])o2)n1-c1ccc(O)cc1 | 3.69 µM (active) | 
Fc1ccc(C2NCCc3[nH]cnc32)cc1 (stereo not given) |  | 4.03%
CNC(=O)Oc1cccc(-c2cn3cc(Cl)ccc3n2)c1 | 1.85 µM (active) | 
